Read-outs that look alike come from different tables or passages of the source.

One experiment deals with AAK1. Also on record: species or system human, MV4-11 + K-562 + COLO205 + SK-N-BE2 + OVCAR-8. As to conditions: read-out: apparent Kd, n = 1.
For another experiment, the system named is BMP2K. Further details: species or system human, MV4-11 + K-562 + COLO205 + SK-N-BE2 + OVCAR-8. As to conditions: read-out: apparent Kd, n = 1.
The test system of the next experiment is CLK1. Also on record: species or system human, MV4-11 + K-562 + COLO205 + SK-N-BE2 + OVCAR-8. As to conditions: read-out: apparent Kd; compound concentrations:100 nM and 1000 nM (sheet 'Samples'); n = 1.
The subject of the next experiment is CLK4. Also on record: species or system human, MV4-11 + K-562 + COLO205 + SK-N-BE2 + OVCAR-8. As to conditions: read-out: apparent Kd, n = 1.
In the next experiment the target is Q6ZSR9 (human, UniProt Q6ZSR9). Also on record: species or system MV4-11 + K-562 + COLO205 + SK-N-BE2 + OVCAR-8. As to conditions: read-out: apparent Kd, n = 1.
The next experiment concerns MELK. Also on record: species or system human, MV4-11 + K-562 + COLO205 + SK-N-BE2 + OVCAR-8. As to conditions: read-out: apparent Kd, n = 1.
The next experiment concerns RET. Also on record: species or system human, MV4-11 + K-562 + COLO205 + SK-N-BE2 + OVCAR-8. As to conditions: read-out: apparent Kd, n = 1.
For a further experiment, the system named is FLT4. Also on record: species or system human, MV4-11 + K-562 + COLO205 + SK-N-BE2 + OVCAR-8. As to conditions: read-out: apparent Kd; compound concentrations:100 nM and 1000 nM (sheet 'Samples'); n = 1.
In the next experiment the test system is GAK. Further details: species or system human, MV4-11 + K-562 + COLO205 + SK-N-BE2 + OVCAR-8. As to conditions: read-out: apparent Kd; compound concentrations:100 nM and 1000 nM (sheet 'Samples'); n = 1.
A further experiment concerns NUAK1. Further details: species or system human, MV4-11 + K-562 + COLO205 + SK-N-BE2 + OVCAR-8. As to conditions: read-out: apparent Kd, n = 1.
The test system of another experiment is CSNK2A1;CSNK2A3. Further details: species or system human, MV4-11 + K-562 + COLO205 + SK-N-BE2 + OVCAR-8. As to conditions: read-out: apparent Kd; compound concentrations: 100 nM and 1000 nM (sheet 'Samples'), CATDS: 0.112951755046268; n = 1.
For another experiment, the system named is CSNK2A2. Further details: species or system human, MV4-11 + K-562 + COLO205 + SK-N-BE2 + OVCAR-8. As to conditions: read-out: apparent Kd; compound concentrations: 100 nM and 1000 nM (sheet 'Samples'), CATDS: 0.17006619432900399; n = 1.
In a further experiment the test system is GSK3A. Further details: species or system human, MV4-11 + K-562 + COLO205 + SK-N-BE2 + OVCAR-8. As to conditions: read-out: apparent Kd; compound concentrations: 100 nM and 1000 nM (sheet 'Samples'), CATDS: 1.81293399995681E-2; n = 1.
For a further experiment, the system named is GSK3B. Further details: species or system human, MV4-11 + K-562 + COLO205 + SK-N-BE2 + OVCAR-8. As to conditions: read-out: apparent Kd; compound concentrations: 100 nM and 1000 nM (sheet 'Samples'), CATDS: 1.53717620719534E-2; n = 1.
In another experiment the test system is PAK4. Further details: species or system human, MV4-11 + K-562 + COLO205 + SK-N-BE2 + OVCAR-8. As to conditions: read-out: apparent Kd; compound concentrations: 100 nM and 1000 nM (sheet 'Samples'), CATDS: 3.0355378859093798E-2; n = 1.
The next experiment has as its system PKN1. Also on record: species or system human, MV4-11 + K-562 + COLO205 + SK-N-BE2 + OVCAR-8. As to conditions: read-out: apparent Kd, compound concentrations: 100 nM and 1000 nM (sheet 'Samples'), n = 1.
Another experiment has as its system PRKAG1. Also on record: species or system human, MV4-11 + K-562 + COLO205 + SK-N-BE2 + OVCAR-8. As to conditions: read-out: apparent Kd, compound concentrations: 100 nM and 1000 nM (sheet 'Samples'), n = 1.
In a further experiment the test system is SIK2. Further details: species or system human, MV4-11 + K-562 + COLO205 + SK-N-BE2 + OVCAR-8. As to conditions: read-out: apparent Kd; compound concentrations: 100 nM and 1000 nM (sheet 'Samples'), CATDS: 1.23582822640132E-2; n = 1.
The mark [1] stands for this setting: compound concentrations:100 nM and 1000 nM (sheet 'Samples').

Chain of Q6ZSR9 (Q6ZSR9 whole entry, looked up): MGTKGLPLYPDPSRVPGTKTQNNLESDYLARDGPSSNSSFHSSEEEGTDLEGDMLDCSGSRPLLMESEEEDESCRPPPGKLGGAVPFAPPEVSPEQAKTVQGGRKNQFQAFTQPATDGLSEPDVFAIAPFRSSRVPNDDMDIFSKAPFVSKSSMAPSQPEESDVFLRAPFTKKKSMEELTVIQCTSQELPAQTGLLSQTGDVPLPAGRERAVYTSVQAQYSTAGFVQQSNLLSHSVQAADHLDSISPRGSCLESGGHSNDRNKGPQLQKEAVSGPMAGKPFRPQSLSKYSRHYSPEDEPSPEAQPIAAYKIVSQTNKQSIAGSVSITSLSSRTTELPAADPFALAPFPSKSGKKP

Regarding `CS(=O)(=O)Nc1ccc(-c2ccnc3[nH]ccc23)cc1` [GSK993273A], the potency estimated from few doses in the experiment with AAK1 (setting [1]) was 1890 nM; in the experiment on BMP2K (setting [1]), 2000 nM; with CLK1 it was 1110 nM; with CLK4 (setting [1]) it was 1440 nM; with Q6ZSR9 (setting [1]), 2010 nM.

For the compound `CNc1cc(-c2ccc3c(N)n[nH]c3c2)nc(N)n1` [GSK2224810A], the potency estimated from few doses in the experiment on AAK1 (setting [1]) is 781 nM; with BMP2K (setting [1]) it was 1040 nM; in the experiment with CLK1, 314 nM; in the experiment with CLK4 (setting [1]), 154 nM; in the experiment on MELK (setting [1]), 898 nM; with Q6ZSR9 (setting [1]), 687 nM. Also, the potency estimated from few doses with RET (setting [1]) was 1070 nM.

In the case of `CN(C)CCNC(=O)Nc1ccc(N(C)c2ccnc(Nc3ccc(CS(C)(=O)=O)cc3)n2)cc1.Cl` [GW830900A], the potency estimated from few doses was 820 nM with AAK1 (setting [1]); 1220 nM with BMP2K (setting [1]); 1240 nM in the experiment with FLT4; 1450 nM with GAK; 1750 nM in the experiment on NUAK1 (setting [1]); 939 nM in the experiment with Q6ZSR9 (setting [1]).

Turning to `O=C(O)C(F)(F)F.O=c1[nH]ccc2nc(N[C@@H]3CCNC3)nc(Nc3ccc4c(c3)S(=O)(=O)CC4)c12` [GSK2181306A], the potency estimated from few doses in the experiment with AAK1 (compound concentrations: 100 nM and 1000 nM (sheet 'Samples'), CATDS: 1.0213142208507E-2) was 800 nM; with BMP2K (compound concentrations: 100 nM and 1000 nM (sheet 'Samples'), CATDS: 1.9243702463248E-2) it was 190 nM; with CLK4 (compound concentrations: 100 nM and 1000 nM (sheet 'Samples'), CATDS: 8.1810149624153006E-3), 1760 nM; in the experiment on CSNK2A1;CSNK2A3 it was 11.3 nM; with CSNK2A2 it was 6.46 nM; in the experiment on GSK3A, 213 nM. The potency estimated from few doses in the experiment with GSK3B was 296 nM; with MELK (compound concentrations: 100 nM and 1000 nM (sheet 'Samples'), CATDS: 8.8391559742386702E-3) it was 1290 nM; with NUAK1 (compound concentrations: 100 nM and 1000 nM (sheet 'Samples'), CATDS: 6.4011411937308901E-2) it was 25.9 nM; in the experiment on PAK4, 85 nM; in the experiment on PKN1 (CATDS: 8.6733801464620904E-3), 1380 nM; in the experiment with PRKAG1 (CATDS: 1.1132465742589101E-2), 629 nM. Further, the potency estimated from few doses in the experiment with Q6ZSR9 (compound concentrations: 100 nM and 1000 nM (sheet 'Samples'), CATDS: 1.2146463936907201E-2) is 503 nM; with RET (compound concentrations: 100 nM and 1000 nM (sheet 'Samples'), CATDS: 2.5699150815533801E-2) it was 113 nM; in the experiment on SIK2, 483 nM.

With `NCC(NC(=O)c1cc(-c2cn[nH]c2)c(-c2ccnc3[nH]ccc23)s1)c1ccccc1.NCC(NC(=O)c1cc(-c2cn[nH]c2)c(-c2ccnc3[nH]ccc23)s1)c1ccccc1.O=C(O)C(F)(F)F.O=C(O)C(F)(F)F` (stereo not drawn) [GSK1325775A], the potency estimated from few doses in the experiment on AAK1 (compound concentrations: 100 nM and 1000 nM (sheet 'Samples'), CATDS: 3.6567153264384103E-2) was 1070 nM; in the experiment with BMP2K (compound concentrations: 100 nM and 1000 nM (sheet 'Samples'), CATDS: 3.9732447761342798E-2) it was 847 nM; in the experiment with PKN1 (CATDS: 2.9340466494355399E-2), 2310 nM; in the experiment with Q6ZSR9 (compound concentrations: 100 nM and 1000 nM (sheet 'Samples'), CATDS: 4.0068531071680201E-2), 829 nM.

On to `CCn1c(-c2cccnc2O)nc2cnccc21` [SB-736715], for which the potency estimated from few doses is 1530 nM with AAK1 (compound concentrations: 100 nM and 1000 nM (sheet 'Samples'), CATDS: 1.3866746573900799E-2); 1490 nM in the experiment on PRKAG1 (CATDS: 1.40543588651099E-2).

Take `Cc1n[nH]c2cc(Nc3ccnc(Nc4cccc(CN5CCOCC5)c4)n3)ccc12` [GW682569X]: the potency estimated from few doses in the experiment with AAK1 (compound concentrations: 100 nM and 1000 nM (sheet 'Samples'), CATDS: 0.12351757147220301) is 729 nM; in the experiment on BMP2K (compound concentrations: 100 nM and 1000 nM (sheet 'Samples'), CATDS: 0.100079515212571), 1250 nM; with Q6ZSR9 (compound concentrations: 100 nM and 1000 nM (sheet 'Samples'), CATDS: 0.10935758268406801) it was 981 nM.
